# Experimental data published in PubChem BioAssay (Tox21).
# Several values for one entry are separate records, joined by “and”; a condition that tells them apart may be missing. Equal values may be shown once. Inconclusive results are not listed. Where a call stands in place of a potency, no number is given. Some compounds were tested as several samples or in several runs, with calls that do not always agree. Activity calls are given as the source filed them. Unless noted, calls follow the shape of the dose curve; as a rule, active = well fitted curve in the direction sought with a large enough effect in the repeat runs; inconclusive = weak or mixed curves; inactive = no such curve, though single readings can be large; an effect the other way counts as inactive or inconclusive.
# How the values were obtained:
# [1] = qHTS assay to identify small molecule antagonists of the thyroid receptor (TR) signaling pathway - cell viability counter screen (AID 743064); also: nearly all actives have a fitted effect of over 50% in size; also: potency is read from the fitted curve at half-maximal effect
# Procedure, shortened: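 Compounds were tested on GH3.TRE-Luc cells in the presence of T3 at 1 nM final. Following 23.5 h at 37 °C, cell viability was quantified by CellTiter-Fluor.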
# [2] = qHTS assay to identify small molecule antagonists of the thyroid receptor (TR) signaling pathway (AID 743065); also: nearly all actives have a fitted effect of over 55% in size; also: potency is read from the fitted curve at half-maximal effect
# Procedure, shortened: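 GH3.TRE-Luc rat pituitary cells (two TREs driving luciferase) were dosed with compound, then stimulated with 1 nM T3 (final) for 23.5 h at 37 C. ONE-Glo luminescence was the read-out, with CellTiter-Fluor fluorescence as the cytotoxicity counter-screen.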
# [3] = system: thyroid hormone receptor (rat, GH3 cells); assay: qHTS assay to identify small molecule agonists of the thyroid receptor (TR) signaling pathway (AID 743066; calls by dose curve)
# [4] = target: Estrogen receptor (Homo sapiens) (UniProt P03372); assay: qHTS assay to identify small molecule antagonists of the estrogen receptor alpha (ER-alpha) signaling pathway (AID 743069; active = well fitted curve in the direction sought with a large enough effect in the signal ratio in the repeat runs, not every such curve was filed as active; the % refers to the signal ratio)
# Estrogen receptor (Homo sapiens), sequence (P03372 whole entry, looked up): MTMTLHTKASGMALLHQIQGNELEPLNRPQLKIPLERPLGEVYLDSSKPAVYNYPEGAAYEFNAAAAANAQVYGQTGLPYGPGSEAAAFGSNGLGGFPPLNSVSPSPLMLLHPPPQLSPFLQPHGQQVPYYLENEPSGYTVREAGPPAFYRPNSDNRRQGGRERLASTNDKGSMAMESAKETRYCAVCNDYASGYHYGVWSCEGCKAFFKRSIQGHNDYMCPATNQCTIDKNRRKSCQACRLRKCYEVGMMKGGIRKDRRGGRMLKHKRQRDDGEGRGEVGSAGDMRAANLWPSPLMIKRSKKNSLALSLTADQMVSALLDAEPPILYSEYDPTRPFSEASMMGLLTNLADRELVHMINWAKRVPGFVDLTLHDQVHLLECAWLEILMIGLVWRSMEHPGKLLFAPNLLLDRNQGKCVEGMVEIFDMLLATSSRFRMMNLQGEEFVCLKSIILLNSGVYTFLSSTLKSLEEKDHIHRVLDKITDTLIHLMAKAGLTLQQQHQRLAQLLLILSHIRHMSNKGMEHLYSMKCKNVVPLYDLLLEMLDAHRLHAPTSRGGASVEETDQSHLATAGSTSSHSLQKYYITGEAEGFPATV
# Procedure, shortened: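 Beta-lactamase FRET fluorescence is read after 2 hr at room temperature with LiveBLAzer B/G substrate. Before that, ER-alpha-bla HEK293 cells sit 4 hr after plating, then receive compound plus 17beta-estradiol and incubate 18 hr at 37C.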
# [5] = qHTS assay to identify small molecule antagonists of the estrogen receptor alpha (ER-alpha) signaling pathway - cell viability counter screen (AID 743074; calls by dose curve;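 also: HEK293 cells carrying ER-alpha-UAS-bla reporter stimulated with 17beta-estradiol; nearly all actives have a fitted effect of over 45% in size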)
# [6] = target: Estrogen receptor (Homo sapiens) (UniProt P03372); assay: qHTS assay to identify small molecule agonists of the estrogen receptor alpha (ER-alpha) signaling pathway (AID 743075; calls by dose curve;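 also: HEK293 GripTite cells with ER-alpha and UAS-driven beta-lactamase reporter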)
# [7] = target: Estrogen receptor (Homo sapiens) (UniProt P03372); assay: qHTS assay to identify small molecule agonists of the estrogen receptor alpha (ER-alpha) signaling pathway using the BG1 cell line (AID 743079); also: nearly all actives have a fitted effect of over 20% in size
# [8] = qHTS assay to identify small molecule antagonists of the estrogen receptor alpha (ER-alpha) signaling pathway using the BG1 cell line (AID 743080; calls by dose curve;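 also: BG1 cells stimulated with 17beta-estradiol alongside compound; nearly all actives have a fitted effect of over 25% in size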; also: potency is read from the fitted curve at half-maximal effect)
# Procedure, shortened: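 Quantitative HTS on the Tox21 10K library: BG1 cells with endogenous ER-alpha and ERE-luciferase reporter, 17beta-estradiol stimulation, 21.5 h compound exposure, luminescence endpoint with parallel fluorescence cytotoxicity counter-read.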
# [9] = qHTS assay to identify small molecule antagonists of the estrogen receptor alpha (ER-alpha) signaling pathway using the BG1 cell line - cell viability counter screen (AID 743081);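 also: compound given together with 17beta-estradiol as the ER stimulus; series mostly up to about 70 µM; nearly all actives have a fitted effect of over 45% in size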
# [10] = target: Aromatase (Homo sapiens) (UniProt P11511); assay: qHTS assay to identify aromatase inhibitors (AID 743083); also: series mostly up to about 70 µM; nearly all actives have a fitted effect of over 55% in size
# Aromatase (Homo sapiens), sequence (P11511 whole entry, looked up): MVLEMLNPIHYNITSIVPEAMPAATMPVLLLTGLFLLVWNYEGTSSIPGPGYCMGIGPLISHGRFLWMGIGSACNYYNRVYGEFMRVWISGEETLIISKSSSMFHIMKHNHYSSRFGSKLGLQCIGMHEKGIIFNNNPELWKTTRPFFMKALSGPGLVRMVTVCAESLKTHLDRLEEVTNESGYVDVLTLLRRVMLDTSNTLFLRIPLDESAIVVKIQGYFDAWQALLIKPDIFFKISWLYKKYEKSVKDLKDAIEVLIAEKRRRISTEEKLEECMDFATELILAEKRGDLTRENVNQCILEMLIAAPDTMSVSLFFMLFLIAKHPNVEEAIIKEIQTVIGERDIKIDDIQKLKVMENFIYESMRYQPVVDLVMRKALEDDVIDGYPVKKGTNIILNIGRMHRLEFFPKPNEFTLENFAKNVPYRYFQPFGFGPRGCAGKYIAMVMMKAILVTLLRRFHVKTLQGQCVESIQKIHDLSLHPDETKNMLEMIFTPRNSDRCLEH
# [11] = qHTS assay to identify aromatase inhibitors - cell viability counter screen (AID 743084);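 also: cells stimulated with testosterone during compound exposure; nearly all actives have a fitted effect of over 55% in size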
# [12] = target: Aryl hydrocarbon receptor (Homo sapiens) (UniProt P35869); assay: qHTS assay to identify small molecule that activate the aryl hydrocarbon receptor (AhR) signaling pathway (AID 743085);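 also: HG2L7.5c1 human HepG2 liver cells with stably integrated DRE-driven firefly reporter; series mostly up to about 70 µM; nearly all actives have a fitted effect of over 15% in size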
# Aryl hydrocarbon receptor (Homo sapiens), sequence (P35869 whole entry, looked up): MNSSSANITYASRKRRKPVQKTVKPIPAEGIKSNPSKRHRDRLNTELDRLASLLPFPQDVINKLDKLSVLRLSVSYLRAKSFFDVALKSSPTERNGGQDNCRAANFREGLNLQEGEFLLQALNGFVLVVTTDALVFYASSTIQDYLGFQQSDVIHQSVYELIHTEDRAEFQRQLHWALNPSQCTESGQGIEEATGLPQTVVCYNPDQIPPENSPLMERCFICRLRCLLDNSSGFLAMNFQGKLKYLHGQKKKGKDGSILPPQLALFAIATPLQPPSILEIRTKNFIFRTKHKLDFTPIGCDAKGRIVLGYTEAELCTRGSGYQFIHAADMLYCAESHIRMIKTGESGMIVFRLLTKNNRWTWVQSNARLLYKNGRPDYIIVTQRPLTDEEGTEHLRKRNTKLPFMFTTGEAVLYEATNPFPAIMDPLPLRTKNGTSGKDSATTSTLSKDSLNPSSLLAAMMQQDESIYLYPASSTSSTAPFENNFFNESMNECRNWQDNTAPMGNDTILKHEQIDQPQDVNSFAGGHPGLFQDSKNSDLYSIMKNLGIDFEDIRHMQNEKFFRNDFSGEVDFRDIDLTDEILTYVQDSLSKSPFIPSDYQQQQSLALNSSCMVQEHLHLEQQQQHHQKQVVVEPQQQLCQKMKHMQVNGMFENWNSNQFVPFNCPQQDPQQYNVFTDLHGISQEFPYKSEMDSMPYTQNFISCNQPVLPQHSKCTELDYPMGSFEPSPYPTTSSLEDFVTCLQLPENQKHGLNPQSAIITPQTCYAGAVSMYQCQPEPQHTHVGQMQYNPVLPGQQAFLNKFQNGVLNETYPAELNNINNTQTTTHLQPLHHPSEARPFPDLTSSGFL
# Procedure, shortened: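 24 h compound exposure, 37C, HepG2-derived HG2L7.5c1 cells with DRE-responsive luciferase. Readouts: fluorescence viability, then luminescence at room temperature after 30 min.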
# [13] = qHTS assay to identify small molecule that activate the aryl hydrocarbon receptor (AhR) signaling pathway - cell viability counter screen (AID 743086);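 also: HepG2 liver cells carrying the AhR DRE luciferase reporter; series mostly up to about 70 µM; nearly all actives have a fitted effect of over 45% in size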
# Procedure, shortened: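 HepG2-AhR-luc (HG2L7.5c1) cells, 4000/well, treated 24 h at 37 C with compound; viability measured as CellTiter-Fluor fluorescence after 30 min in the same wells as the luciferase read.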
# [14] = target: Peroxisome proliferator-activated receptor gamma (Homo sapiens) (UniProt P37231); assay: qHTS assay to identify small molecule antagonists of the peroxisome proliferator-activated receptor gamma (PPARg) signaling pathway (AID 743191; calls by dose curve; also: series mostly up to about 63 µM; nearly all actives have a fitted effect of over 30% in size)
# Peroxisome proliferator-activated receptor gamma (Homo sapiens), sequence (P37231 whole entry, looked up): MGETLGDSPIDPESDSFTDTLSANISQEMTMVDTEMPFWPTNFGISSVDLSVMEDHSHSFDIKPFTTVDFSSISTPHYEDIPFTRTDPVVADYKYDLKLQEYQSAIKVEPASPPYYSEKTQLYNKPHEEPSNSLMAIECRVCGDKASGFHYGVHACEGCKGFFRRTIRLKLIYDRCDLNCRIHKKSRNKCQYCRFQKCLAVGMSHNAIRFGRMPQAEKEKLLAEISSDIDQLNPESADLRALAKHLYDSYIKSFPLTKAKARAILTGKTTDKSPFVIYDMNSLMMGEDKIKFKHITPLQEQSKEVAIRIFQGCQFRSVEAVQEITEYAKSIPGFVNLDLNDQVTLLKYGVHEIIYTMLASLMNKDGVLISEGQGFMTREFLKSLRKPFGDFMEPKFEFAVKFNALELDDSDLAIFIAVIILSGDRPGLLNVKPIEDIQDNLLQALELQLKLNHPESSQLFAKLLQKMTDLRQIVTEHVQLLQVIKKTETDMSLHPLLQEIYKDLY
# Procedure, shortened: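 GeneBLAzer PPARg UAS-bla HEK293H cells, 5 h post-plating, exposed to compounds 17 h at 37C. LiveBLAzer B/G FRET substrate added for 1 h at room temperature; beta-lactamase reporter read by fluorescence intensity.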
# [15] = qHTS assay to identify small molecule antagonists of the peroxisome proliferator-activated receptor gamma (PPARg) signaling pathway - cell viability counter screen (AID 743194); also: nearly all actives have a fitted effect of over 55% in size
# Procedure, shortened: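 Cytotoxicity counter screen in PPARg-bla HEK293H cells, same wells as reporter assay. Compounds plus 50 nM rosiglitazone (final) for 17 h at 37 C, then viability read by CellTiter-Glo luminescence.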
# [16] = qHTS assay for small molecule agonists of the antioxidant response element (ARE) signaling pathway (AID 743202; active = well fitted activation curve with a large enough effect in the signal ratio in the repeat runs, not every such curve was filed as active; the % refers to the signal ratio; also: potency is read from the fitted curve at half-maximal effect)
# Procedure, shortened: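 HepG2 ARE-bla reporter line, 2,000 cells/well; 5 h preincubation 37 C/5% CO2; compound (DMSO) 16 h 37 C; B/G FRET substrate 2 h RT; fluorescence intensity.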
# [17] = qHTS assay for small molecule activators of the heat shock response signaling pathway (AID 743210; active = well fitted activation curve with a large enough effect in the signal ratio in the repeat runs, with a control signal flat, not every such curve was filed as active; the % refers to the signal ratio;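 also: HeLa cells with beta-lactamase reporter driven by heat shock elements; series mostly up to about 63 µM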)
# Procedure, shortened: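 Beta-lactamase reporter read-out: FRET substrate fluorescence after 2.5 h at RT, following 5 h compound treatment at 37 C of HeLa cells carrying HSE-driven bla reporter; quantitative HTS format.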
# [18] = target: Peroxisome proliferator-activated receptor gamma (Homo sapiens) (UniProt P37231); assay: qHTS assay to identify small molecule agonists of the peroxisome proliferator-activated receptor gamma (PPARg) signaling pathway (AID 743094; active = well fitted activation curve with a large enough effect in the signal ratio in the repeat runs, not every such curve was filed as active; the % refers to the signal ratio)
# Procedure, shortened: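 Reporter activation was scored by fluorescence of cleaved LiveBLAzer B/G substrate (1 h, room temperature) in PPARg-bla HEK293H cells previously treated 17 h at 37C with DMSO-dissolved compounds.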
# [19] = qHTS assay for small molecule agonists of the antioxidant response element (ARE) signaling pathway - cell viability counter screen (AID 743203; calls by dose curve; also: nearly all actives have a fitted effect of over 55% in size)
# Procedure, shortened: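 Viability counter screen: stably transfected ARE-bla HepG2 line, 16 hrs compound exposure at 37C/5% CO2, ATP-based CellTiter-Glo luminescence measured in the reporter wells.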
# [20] = qHTS assay for small molecule activators of the heat shock response signaling pathway - cell viability counter screen (AID 743209); also: nearly all actives have a fitted effect of over 50% in size
# Procedure, shortened: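 Viability of HSE-bla HeLa cells is measured with CellTiter-Glo in the wells already used for the reporter read. Compound exposure lasts 5 h at 37 C, and luminescence is read after 30 min at room temperature.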
SMILES,Potency [1],Potency [2],outcome [3],Potency [4],Potency [5],Potency [6],Potency [7],Potency [8],Potency [9],Potency [10],Potency [11],Potency [12],Potency [13],Potency [14],Potency [15],Potency [16],Potency [17],Potency [18],Potency [19],Potency [20]
O=C(O)c1ccc2cc(C(=O)O)ccc2c1,inactive,inactive,inactive,inactive,inactive,inactive,inactive,inactive,inactive,inactive,inactive,inactive,inactive,inactive,inactive,inactive,inactive,,,
O=[N+]([O-])c1cccc(C(F)(F)F)c1,inactive,inactive,inactive,inactive,inactive,inactive,inactive,inactive,inactive,inactive,inactive,inactive,inactive,,inactive,inactive,inactive,inactive,inactive,
c1ccc(SSc2ccccc2)cc1,inactive,inactive,inactive,inactive,inactive,inactive,inactive,inactive,inactive,inactive,inactive,inactive,inactive,,,inactive,,,inactive,inactive
CCN1C(=O)c2ccccc2C1Nc1ccc(OCCN2CCCCC2)cc1 (stereo unspecified),inactive,inactive,inactive,inactive,inactive,inactive,inactive,inactive,,inactive,inactive,inactive,,,inactive,inactive,inactive,,inactive,
C=CC(C)(CCC=C(C)C)OC=O (stereo unspecified),inactive,inactive,inactive,inactive,inactive,inactive,inactive,inactive,inactive,inactive,inactive,inactive,,inactive,inactive,,inactive,inactive,inactive,inactive
c1cnccn1,inactive,inactive,inactive,inactive,inactive,inactive,inactive,inactive,inactive,inactive,inactive,,,inactive,inactive,inactive,inactive,,inactive,inactive
CC(=O)[C@H]1CC[C@H]2[C@@H]3CCC4=CC(=O)CC[C@]4(C)[C@H]3CC[C@]12C,60.8 µM (active),13.3 µM (active) and 21.6 µM (active) and 27.3 µM (active),inactive,inactive,inactive,inactive,inactive,inactive and 54.2 µM (active) and 68.6 µM (active),inactive,inactive,inactive,inactive,inactive,,,,inactive,,inactive,inactive
O=C(Oc1ccccc1)Oc1ccccc1,inactive,inactive,inactive,inactive,inactive,inactive,inactive,inactive,inactive,inactive,inactive,inactive,,inactive,inactive,inactive,inactive,inactive,inactive,inactive
FC(F)(F)c1cccc(Cl)c1,inactive,inactive,inactive,inactive,inactive,inactive,inactive,inactive,inactive,inactive,inactive,inactive,inactive,,,inactive,,,,inactive
CN(C)Cc1ccccc1O,inactive,inactive,inactive,inactive,inactive,inactive,inactive,inactive,inactive,inactive,inactive,inactive,,,inactive,inactive,inactive,inactive,inactive,inactive
OC[C@@H](O)[C@@H](O)CO,inactive,inactive,inactive,inactive,inactive,inactive,inactive,inactive,inactive,inactive,inactive,inactive,inactive,,inactive,inactive,inactive,inactive,inactive,inactive
CCC(COC(=O)CCS)(COC(=O)CCS)COC(=O)CCS,inactive,inactive,inactive,inactive,inactive,inactive,inactive,inactive,inactive,inactive,inactive,inactive,inactive,inactive,inactive,,,inactive,,inactive
O=C(O)c1cc(-c2ccc(F)cc2F)ccc1O,inactive,inactive,inactive,inactive,inactive,inactive,inactive,inactive,inactive,inactive,inactive,inactive,,,inactive,13.3 µM (active),inactive,,inactive,inactive
O[C@@H]([C@H](O)[C@H](O)CBr)[C@H](O)CBr,inactive,inactive,inactive,inactive,inactive,inactive,inactive,inactive,inactive,inactive,inactive,inactive,,,inactive,inactive,inactive,inactive,inactive,inactive
CCC(=O)OC(=O)CC,inactive,inactive,inactive,inactive,inactive,inactive,inactive,inactive,inactive,inactive,inactive,inactive,,,inactive,,inactive,inactive,,inactive
